# Bioassay records deposited in PubChem BioAssay by Milwaukee Institute for Drug Discovery.
# In the library only some 6.8% were active in any assay of this set; here they are far more common.
# NS3h inh CB – HCV NS3 helicase inhibitors, primary screen, biochemical, fluorescence polarization, ChemBridge library; Hepatitis C virus NS3 helicase; NS3h Cy5-dT15 DNA binding; inhibition, % at 100 µM; 1.6% of 16,000 active;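 active means inhibition above the average over every tested compound plus 3 SD, cut at about 40% in these data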
# Cy5 interf NS3h – Cy5 fluorescence quenchers or enhancers, artefact control for HCV NS3 helicase inhibitor project, biochemical, ChemBridge library, Cy5 readout; Cy5-dT15 DNA with NS3h, fluorescence interference; actives lie on both sides; signal over control mean, under 1 quenches; fluorescence interference ratio at 100 µM; 6% of 16,000 active; AID 720488, 2013;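 active means compound fluorescence over control fluorescence at most 0.8, a quencher, or at least a set upper limit, an enhancer; inactive means ratio between 0.8 and the set upper limit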
# The depositor's hits bear a star.
SMILES,NS3h inh CB,Cy5 interf NS3h
O=S(=O)(NCc1ccncc1)c1ccc(F)cc1,-3,1.1
O=[N+]([O-])c1cccc(-c2ccc(CO)o2)c1,-3,0.95
CC(C)CC(NC(=O)c1ccccc1)C(=O)OCC(=O)N1c2ccccc2Sc2ccccc21 (centres undefined),3,0.99
COCCNC(=O)c1cnn2c1NC(c1ccc(OC)c(OC)c1)CC2C(F)(F)F (centres undefined),-10,0.94
O=C(c1cc2n(n1)C(C(F)(F)F)CC(c1ccc(F)cc1)N2)N1CCCC1 (centres undefined),8,0.75*
CC(=O)Nc1ccc(NC(=O)c2ccccc2OC(F)F)cc1,6,0.77*
O=C1C(=O)N(Cc2ccc3c(c2)OCO3)c2ccccc21,10,0.98
Cc1cc(C=O)c(C)n1-c1ccc(Cl)cc1,9,1.1
CC(=O)N1c2ccccc2CC(N2CCCCC2)c2ccccc21 (centres undefined),9,0.76*
COC(=O)CN(c1ccc(C)cc1C)S(=O)(=O)c1ccccc1,-4,0.92
Cc1occc1C(=O)O/N=C(/N)c1cccnc1,4,1.1
COc1cc(/C=C2/C(=O)ON=C2c2ccc(Cl)cc2)ccc1O,6,0.94
O=C(NC(CS)C(=O)O)c1cncc(O)c1 (centres undefined),0,0.64*
CC(C)CC(NC(=O)c1ccco1)C(=O)O (centres undefined),3,1
Cc1ccc(N(CC(=O)Nc2ccc3ccccc3c2)S(=O)(=O)c2ccc(F)cc2)cc1,-3,1
COc1ccc(N(CC(=O)Nc2ccc(C)c(C)c2)S(C)(=O)=O)cc1,10,1.2*
CS(=O)(=O)N(CC(=O)O)c1ccccc1Br,-10,1.1
CCOC(=O)COc1ccc(/C=C2/C(=O)NN(c3ccc(I)cc3)C2=O)cc1OC,3,0.88
COc1ccc2occ(C(=O)c3ccc([N+](=O)[O-])cc3)c2c1,5,1
O=C(CSc1nc2ccccc2o1)c1ccc2c(c1)Cc1ccccc1-2,1,0.64*
O=C(c1ccc2c(c1)C(=O)N(c1ccncc1)C2=O)c1ccc2c(c1)C(=O)N(c1ccncc1)C2=O,3,0.97
O=c1c2cc3c(=O)n(-c4ccc(S)cc4)c(=O)c3cc2c(=O)n1-c1ccc(S)cc1,4,0.7*
O=C(Cc1ccccc1)NC(c1ccco1)c1c(O)ccc2ccccc12 (centres undefined),5,0.59*
O=C(Nc1ccc(Cl)c(C(F)(F)F)c1)c1cccc(Br)c1,12,1.1
O=C(Nc1ccccc1)c1ccc(-c2ccccc2)cc1,2,1.2*
SMILES,NS3h inh CB,Cy5 interf NS3h
CC(C)c1ccc(/C=C2\SC(=S)N(C3CCS(=O)(=O)C3)C2=O)cc1 (centres undefined),-1,0.95
COC(=O)c1ccc(/C=N\NC(=O)COc2ccc(C(C)(C)CC(C)(C)C)cc2[N+](=O)[O-])cc1,6,1
CCOC(=O)C1=C(O)/C(=C/c2ccc(O)cc2)SC1=Nc1cccc(Cl)c1,63*,1.1
CCOc1ccc(NC(=O)c2ccc(C)c([N+](=O)[O-])c2)cc1,5,1
CC(=O)C(C(C)=O)C1=CC(=O)C(=O)c2ccccc21,6,0.53*
O=C(/C=C/c1ccc(-c2ccc(Cl)cc2)o1)c1ccc([N+](=O)[O-])cc1,10,1
Cc1cc(=O)[nH]c(SC(C(=O)c2ccccc2)c2ccccc2)n1 (centres undefined),17,1
COC(=O)C1=C(C)NC(C)=C(C(=O)OC)C1c1ccc(OCC(N)=O)cc1,-1,0.98
CC(=O)Nc1ccc(NC(=O)c2ccc(N3C(=O)c4ccc(C(=O)Nc5ccc(NC(C)=O)cc5)cc4C3=O)cc2)cc1,15,0.77*
COc1ccccc1N1CCN(C(=O)c2ccc(N(C)C)cc2)CC1,-2,0.66*
COc1cc(/C=C2\C(=O)NC(=O)N(c3ccc(Cl)cc3)C2=O)cc(Cl)c1OC,5,1.1
O=C(Nc1ccc(Cl)cc1)N1CCCc2ccccc21,10,0.98
O=[N+]([O-])c1ccc(N2CCN(CCO)CC2)cc1NCCc1ccccc1,8,0.96
C=CC(=O)Oc1ccc(N2C(=O)C3CC=C(C)CC3C2=O)cc1 (centres undefined),7,1
